# Screening data (PubChem BioAssay)
# In the library only some 2.2% were active in any assay of this set; here they are far more common.
# aSyn rescue – qHTS of alpha-syn Inhibitors; Yeast expressing alpha-synuclein, growth rescue, BacTiter-Glo, 24 h; Potency, µM (titrated, usually from 46.1 µM), for inactives: top-dose growth rescue (activation), hits mostly activators; 0.14% of 370,000 active; further: % of control where 0% means no effect; nearly all actives have a fitted effect of over 65% in size
#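 Readout is rescue of growth in alpha-synuclein-expressing yeast, so inhibitors of toxicity appear as activators. Growth after 24 hr at 30 deg C in galactose medium is quantified by luminescence.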
# FUS yeast rescue – qHTS for Suppressors of FUS Proteinopathy: Primary screen using FUS-linked yeast assay; S. cerevisiae FUS-expressing, growth rescue, OD600, 24 h; Potency, µM (series often up to 76.6 µM), actives largely listed as activators; 0.24% of 390,000 active; AID 1347120, 2019;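 further: plate controls were DMSO vehicle for no effect and reference control for full effect; nearly all actives have a fitted effect of over 55% in size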
#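 Yeast FUS proteinopathy model; galactose-induced FUS (2%), starting OD 0.005. Cpds in dilution series, 24hr, 30C, 99% humidity. Abs 600 nm growth. Pos ctrl CP55940 (top 92uM final); neg ctrl DMSO.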
# Abeta yeast res – qHTS for compounds that reverse cellular toxicity of Amyloid beta (A-beta) peptide in yeast: Primary Screen | yeast expressing A-beta42, growth rescue, OD600, 48 h; response scale: 0% DMSO, 100% iron-clioquinol control | Potency, µM (doses to about 46.1 µM), hits mostly activators | 0.063% of 410,000 active | AID 1347071, 2019; further: nearly all actives have a fitted effect of over 55% in size
#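 Yeast A-beta toxicity model in growth medium with pinned compounds, 48 h at 30 C; growth read as absorbance at 600 nm. Normalized to FeCl3/clioquinol equimolar mix (positive) and DMSO (negative).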
# TDP43 rescue – qHTS of TDP-43 Inhibitors; 1.8% of 410,000 active; Potency, µM (titrated, usually from 46.1 µM), for the others: at the top dose growth rescue (activation), usual class: activators; TDP-43 expressing yeast growth rescue, BacTiter-Glo, 24 h; further: % of control where 0% means no effect; nearly all actives have a fitted effect of over 50% in size
#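 Readout is BacTiter-Glo luminescence of cell growth, so inhibitors register as activators. TDP-43-expressing yeast at OD600=0.02 in galactose medium, after raffinose pregrowth to mid-log, were incubated with compound for 24 hr at 30 deg C.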
# Mito fusion act – qHTS Assay for Small Molecule Inhibitors of Mitochondrial Division or Activators of Mitochondrial Fusion; S. cerevisiae fusion-defective mutant growth rescue, CellTiterGlo 48 h; Potency, µM (top dose mostly 46.1 µM), for inactives: at the top dose growth rescue (activation), most hits filed as activators; 0.23% of 320,000 active; AID 485298, 2010; further: % of control where 0% means no effect; nearly all actives have a fitted effect of over 45% in size
#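 Temperature-sensitive fusion-defective S. cerevisiae (e.g. fzo1-1, mgm1-5) were grown with compound in YPEG medium (3% ethanol, 3% glycerol) for 48 hours at 37C. Growth rescue was measured as viability by CellTiterGlo luminescence after 10 minutes at ambient.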
# Starred values were filed as active, the others as inactive; i = inactive; ? = inconclusive; / = no result given; [ ] = dose if it differs, or a comment. The call rests on the fitted dose curve; in most records, active means well fitted curve in the direction sought with a large enough effect; inconclusive means small, poorly fitted or top-dose-only effect, or another doubt; inactive means no such curve, though single readings can be large; an effect the other way counts as inactive or inconclusive. Potency means the concentration at half of the fitted maximal effect.
SMILES,aSyn rescue,FUS yeast rescue,Abeta yeast res,TDP43 rescue,Mito fusion act
O=c1oc2c(CN3CCOCC3)c(O)ccc2cc1-c1ccc(Cl)cc1,/,i,i,13µM*,/
N#Cc1c(Cl)cccc1N1CCSCC1,10%,i,i,?,/
COc1ccc(N(C(=O)c2ccc(Cl)cc2)S(=O)(=O)c2ccc(C)cc2)cc1,/,?,i,22%,/
CCc1nonc1NC(=O)COc1cc(C)c(Cl)c(C)c1,-7%,i,i,-1%,11µM*
O=C(COC(=O)c1ccc2ncsc2c1)NCc1cccc(Cl)c1,8%,i,i,28µM*,16%
O=C(Cn1c(=O)n(Cc2ccc3c(c2)OCO3)c(=O)c2ccc(C(=O)NC3CCCCC3)cc21)Nc1ccccc1F,/,i,i,8%,/
C[C@H]1CN([C@@H](C)CO)S(=O)(=O)c2ccc(/C=C/c3ccccc3)cc2O[C@H]1CN(C)C(=O)NC1CCCCC1,7%,11µM*,i,18%,/
c1cnc(N2CCN(c3ncc4c(n3)CCNC4)CC2)nc1,/,i,i,-77%,/
Cc1ccc(OCC(=O)OC2=C(C(=O)c3ccccc3)N(C)S(=O)(=O)c3ccccc32)cc1,/,i,i,-30%,/
CCN(CC)c1ccc(NS(=O)(=O)c2ccc3c(c2)CCCN3C(C)=O)c(C)c1,/,i,i,?,/
CCCc1nc(SCC(=O)N2CCC(Cc3ccccc3)CC2)c2c(=O)n(C)c(=O)n(C)c2n1,1%,i,i,35µM*,26%
CCc1cccc(N=c2c([N+](=O)[O-])nn(-c3ccc(Cl)cc3)n2O)c1,4%,i,i,7.9µM*,18µM*
O=C(CS(=O)(=O)c1cccc2nsnc12)NCc1ccc(Cl)cc1,/,i,i,6%,/
COc1ccc(-c2ccc(C(=O)NCC3CC3)c3occc23)c(C)c1,-8%,i,i,22µM*,/
Cc1ccc(SCc2nc(-c3ccncc3)no2)cc1,6%,i,i,16µM*,1%
O=C(Nc1ccc(C(O)(C(F)(F)F)C(F)(F)F)cc1)c1ccc(F)cc1Cl,/,i,/,/,/
COc1ccc(-c2nc3sc(CCNC(=O)C(=O)Nc4ccc(C)c(C)c4)c(C)n3n2)cc1,/,i,i,2%,/
O=C(Nc1cccc(Cl)c1)c1ccc2ncsc2c1,-14%,i,i,-18%,27%
Cn1nnc2c(NCc3ccc(Cl)cc3)ncnc21,/,i,i,11µM*,/
COc1ccc(C(O)c2nc(-c3cccs3)cs2)cc1 (stereo not drawn),18%,i,i,16µM*,/
CCN(CC)/[N+]([O-])=N/OCOC(=O)C(C)c1ccc(CC(C)C)cc1 (stereo not drawn),11%,/,/,/,/
CCCn1c2ccccc2c2cnn(CC(=O)Nc3cccc(C(=O)OCC)c3)c(=O)c21,/,i,i,3%,/
COc1ccc(CNC(=O)c2cc3sccc3n2C)cc1,/,i,i,35µM*,/
Cc1ccc(Cl)cc1NC(=O)c1ccc(Cn2cc(Cl)cn2)cc1,4%,i,?,4%,20µM*
Cc1cccc(N=c2c([N+](=O)[O-])nn(-c3ccc(Cl)cc3)n2O)c1,1%,i,i,?,-2%
SMILES,aSyn rescue,FUS yeast rescue,Abeta yeast res,TDP43 rescue,Mito fusion act
Cc1ccc(CNc2ncnc3c2cnn3-c2ccccc2)cc1,/,i,i,20%,4%
COC(=O)[C@]1(CNS(=O)(=O)c2ccc(F)cc2)CC(=O)N(C)[C@@H]1c1ccccc1,/,i,/,/,/
Cc1cc(C)cc(-n2ccnc2SCC(=O)Nc2cccc3ccccc23)c1,10%,i,i,20µM*,/
Cc1ccccc1NC(=O)c1c(C)nn(-c2ccccc2)c1Cl,0%,i,i,?,0%
Cc1ccc(Cl)cc1N1CCN(C(=O)CCS(=O)(=O)c2ccc3c(c2)oc(=O)n3C)CC1,/,i,i,?,/
O=C(/C=C/c1ccccc1Cl)c1ccc[nH]1,3%,/,i,14%,14µM*
Cc1cc(=O)n(Cc2ccccc2)c2ccccc12,3%,i,i,25%,-5%
CCN1CCCC1CN(Cc1cc2ccc(C)c(C)c2[nH]c1=O)C(=O)Nc1ccccc1OC (stereo not drawn),0%,10µM*,i,-23%,-3%
Cc1sc2nc(CSc3ccccc3)nc(N3CCC(C(N)=O)CC3)c2c1C,-2%,?,i,9%,9%
CC(C)=CCC[C@](C)(O[C@@H]1O[C@H](CO[C@@H]2OC[C@@H](O)[C@H](O)[C@H]2O)[C@@H](O)[C@H](O)[C@H]1O)C1CC[C@]2(C)C1[C@H](O)CC1[C@@]3(C)CC[C@H](O[C@@H]4O[C@H](CO)[C@@H](O)[C@H](O)[C@H]4O)C(C)(C)C3CC[C@]12C (stereo partly drawn),3%,16µM*,i,15%,/
CCCCCCCCN1CCS(=O)(=O)N(Cc2ccc(C(F)(F)F)cc2)C(C(=O)OC)C1 (stereo not drawn),/,i,/,/,/
Cc1oc(-c2cccc(Br)c2)nc1Cn1c(SCc2cccc(F)c2)nc2cccnc21,/,i,?,28µM*,/
CCc1ccc(OCC(=O)NNC(=S)NC(=O)C2CC2)c(Br)c1,0%,i,i,-58%,-28%
O=C(c1ccc(Cl)cc1)N1CCN(c2ccc([N+](=O)[O-])c3ncccc23)CC1,12%,/,/,/,23µM*
CC1=C(C(=O)N2CCCCC2)C2(CCC(C)CC2)OC1=O (stereo not drawn),-1%,i,i,0%,11%
O=C(Cc1ccc([N+](=O)[O-])cc1)c1ccc(O)cc1O,-9%,i,i,16µM*,0%
CC(=O)Nc1nonc1-c1nnc(SCc2ccc(F)cc2)n1C,/,i,i,0%[9.22 µM],/
COc1ccc2nc(N3CCN(C(=O)c4ccco4)CC3)sc2c1,/,i,i,20µM*,/
COc1ccc(N=C2SCC(=O)N2Cc2ccccc2)cc1,-14%,i,i,13µM*,0%
COc1cccc(CNC(=O)c2ccc(CN3CC(=O)N4CCCCC4C3=O)cc2)c1 (stereo not drawn),/,i,i,8%,/
C#CCOCCOCCOCCNc1nc(N2CCN(C(=O)CCCCCCCCCCNC(=O)[C@H](CCCCN)n3cc(C[C@@H](C)CC)nn3)CC2)nc(N2CCN(C(=O)CCCCCCCCCCNC(=O)[C@@H]([C@H](C)O)n3cc(C)nn3)CC2)n1,-60%,?,i,32%,-5%
O=C(NC(=S)NNC(=O)[C@H]1C[C@@H]1c1ccccc1)c1ccc(F)cc1,3.5µM*,i,?,10µM*,?
Cc1ccc(C(=O)NNC(=S)NC(=O)COc2ccccc2)cc1,?,i,?,14%,2%
Cc1ccc(CONS(=O)(=O)c2cc(C)ccc2C)cc1,-57%,i,i,32µM*,?
FC(F)(F)c1ccccc1Cc1c(-c2cccc(Br)c2)nc2c3ccccc3ccn12,2%,i,i,14µM*,/
